Assay outcomes from PubChem.
Rows were chosen to be rich in hits. Some 17% of all compounds tested hit in one or more screens of this group.
HepG2 viability = counter-screen for TGF-b inhibitors: cytotoxicity in HepG2 cells | HepG2 CAGA-GFP viability, ATP luminescence, 18 h | Potency, µM (series often up to 46.1 µM), inactives show at the highest dose activity change, negative = cytotoxicity, actives largely listed as cytotoxic | actives 0.76% (n = 410,000) | AID 588856
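CellTiter-Glo luminescence gave cytotoxicity after 18 hours at 37 degrees C. The cells were HepG2 CAGA-GFP in 1% FBS DMEM, stimulated with 500 pg/mL TGF-beta after compound addition. %Activity was normalised to no-cell wells (complete cell-killing) and DMSO (no toxicity), and curves were fitted and classified.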
TGFb inhibitor = TGF-b pathway inhibition; HepG2 CAGA-GFP TGF-b/SMAD3 reporter, GFP fluorescence, 18 h; TGF-beta stimulated, 500 pg/mL final; Potency, µM (titrated, usually from 46.1 µM), for the others: at the highest dose activity, negative = inhibition, hits mostly inhibitors; actives 1.2% (n = 410,000); also: % is scaled to controls: 0 for no effect and ±100 for the full control effect; nearly all actives have a fitted effect of over 65% in size
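Inhibition of TGF-beta-driven CAGA-GFP reporter expression in HEPG2 cells is measured by cellular GFP fluorescence after 18 h stimulation with 500 pg/mL recombinant TGF-beta in 1% FBS medium at 37 degrees C.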
ATXN2 expr inh = ATXN2 expression inhibition. actives 0.72% (n = 360,000). HEK-293 ATXN2-luciferase reporter, luminescence, 24 h. Potency, µM (titrated, usually from 57 µM), for the others: top-dose activity change, negative = inhibition, most hits filed as inhibitors. AID 1745845; also: % is scaled to controls: 0 for no effect and ±100 for the full control effect; nearly all actives have a fitted effect of over 55% in size
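qHTS (up to 57 uM final) was run with 24 h compound exposure of reporter cells at 37 °C. Each well was multiplexed: SteadyGlo luminescence measured ATXN2-luciferase expression after a fluorogenic Gly-Phe-AFC viability readout (25 uM final).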
DT40 TDP1 CPT = DT40-hTDP1 cell growth loss with CPT; chicken DT40 Tdp1-/-;hTDP1 cells + 20 nM CPT, ATP luminescence, 48 h; Potency, µM (series often up to 46.2 µM), for the others: top-dose activity change, negative = growth inhibition, hits mostly inhibitors; actives 12% (n = 420,000); also: % is scaled to controls: 0 for no effect and ±100 for the full control effect; nearly all actives have a fitted effect of over 55% in size
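Chicken DT40 Tdp1-/- cells stably complemented with human TDP1 were seeded at 400 cells/well in medium containing 20 nM camptothecin, exposed to pin-transferred compounds, and grown at 37 °C for at least 48 hr. Viability was read as ATP luminescence.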
DT40 TDP1 no CPT = qHTS for Inhibitors of human tyrosyl-DNA phosphodiesterase 1 (TDP1): qHTS in cells in absence of CPT; actives 15% (n = 420,000); Potency, µM (series often up to 46.2 µM), for inactives: at the top dose activity change, negative = growth inhibition, usual class: inhibitors; DT40 Tdp1-/- hTDP1 cells, no CPT, ATP luminescence, 48 h; also: % is scaled to controls: 0 for no effect and ±100 for the full control effect; nearly all actives have a fitted effect of over 55% in size
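Seeded 400 DT40-hTDP1 cells/well (vehicle DMSO, no 20 nM CPT); pinned compounds; ≥48 hr at 37 °C; CellTiter-Glo luminescence as viability measure.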
S2 tox = cell viability loss in ATXN counter-screen; S2 cells (HEK-293 line with an ATXN2-luciferase reporter) viability, CellTiter-Fluor protease fluorescence, 24 h; Potency, µM (titrated, usually from 56.7 µM), hits mostly cytotoxic; actives 0.49% (n = 400,000); also: nearly all actives have a fitted effect of over 40% in size
The depositor's hits bear a star; i = inactive; ? = inconclusive; . = no result given; ! = a repeat was not active; [ ] = remark or other dose. Calls follow the shape of the dose curve; as a rule, active = well fitted curve in the direction sought with a large enough effect; inconclusive = small, poorly fitted or top-dose-only effect, or another doubt; inactive = no such curve, though single readings can be large; an effect the other way counts as inactive or inconclusive. Potency is read from the fitted curve at half-maximal effect.

SMILES	HepG2 viability	TGFb inhibitor	ATXN2 expr inh	DT40 TDP1 CPT	DT40 TDP1 no CPT	S2 tox
CCn1c(CNc2ccccc2Cl)nnc1SCCN1CCCCC1	-23%	6%	-5%	18µM*	16µM*	i
S=c1[nH]nc(-c2ccc3ccccc3n2)n1-c1cc(Cl)cc(Cl)c1	8%	-13%	4%	?	16µM*	?
COc1ccc(OC)c(NC(=O)Cn2cc(C#N)c3ccccc32)c1	-3%	-1%	-14%	0%	-2%	i
O=C(CCCSc1nc2ccccc2[nH]1)N1CCN(c2ccc([N+](=O)[O-])cc2)CC1	4%	12%	?	10µM*	8.2µM*	?
COc1ccc(C(=O)CN2Cc3ccccc3C2=N)cc1	-31%	0%	.	16µM*	18µM*	?
C=COC(=O)NC1CCc2cc(OC)c(OC)c(OC)c2-c2ccc(SC)c(=O)cc21 (stereo unspecified)	-33%	?	-3%	0.026µM*	0.016µM*	?
CCCCCCC(O)(c1ccccc1)C(CN1CCOCC1)c1ccccc1 (stereo unspecified)	-57%	16µM*	5%	18µM*	23µM*	i
COc1ccc(N2CC(NC(=O)C3CC3)CC2=O)cc1 (stereo unspecified)	6%	6%	.	14%	-12%	.
c1ccc(OCCn2c(-c3ccco3)nc3ccccc32)cc1	-7%	-1%	11%	?	?	i
COc1cc(C(=O)O/N=C2\CCCc3c2ccc(OC)c3[N+](=O)[O-])cc(OC)c1OC	2%	-30%	-10%	10µM*	3.3µM*	i
CC(C)(C)OC(=O)NCc1ccc(NC(=O)c2nc[nH]c2C(=O)NCCCCNC(=O)c2[nH]cnc2C(=O)Nc2ccc(CNC(=O)OC(C)(C)C)cc2)cc1	2%	-21%	8%	4.1µM*	2.9µM*	i
Cc1sc2ncn(-n3c(C)ccc3C)c(=O)c2c1C	7%	11%	-2%	?	?	i
Cc1ccccc1C(=O)Nc1ccc(C(=O)N/N=C/c2ccc(O)cc2)cc1	-29%	6%	-21%	?	?	i
CC(=O)N1CCc2cc(S(=O)(=O)NCCC(=O)NCCc3ccccc3)ccc21	6%	0%	-4%	?	?	i
C[n+]1ccnc2ccccc21	-105%	5µM*	.	1.4µM*	4µM*	.
Cc1cccc(-c2ccc3[nH]c4c(c3c2)CCN2C[C@@H]([C@H](C)O)[C@@H](N(C)C(=O)NC3CCCCC3)C[C@@H]42)c1	-37%	?	-12%	13µM*	?	?
CCOC(=O)CNc1nc(C#N)nc(N2CCOCC2)n1	-1%	-8%	-12%	13µM*!	?	i
Cc1nc2ccccn2c(=O)c1NC(=O)c1cccc(F)c1	0%	-18%	.	-8%	-12%	.
COc1ccccc1CNC(=S)Nc1ccc(S(N)(=O)=O)cc1	5%	17%	-2%	-14%	-19%	i
Cc1cccc(C(=O)Nc2ccc(N3CC=C(c4ccccc4C)CC3)c(C(=O)O)c2)c1	13%	14%	6%	?	?	i
Cc1cccc(-c2[nH]c(C(C)(C)C)nc2-c2ccc3c(c2)OCO3)n1	.	.	15µM*	.	.	.
CCSc1ccc(-c2cc(NC=O)c3ncc(-c4cccc(C(=O)N(C)C)c4)n3c2)cc1	-15%	?	?	?	?	?
CCCNC(=O)c1ccccc1NC(=O)c1nsc2ccccc12	3%	-2%	3%	?	?	i
